From PubChem BioAssay
NPC1 promoter act = qHTS Assay for NPC1 Promoter Activators | hit rate 2.4% among 320,000 | Potency, µM (series often up to 9.22 µM), for inactives: top-dose activation, usual class: activators | Huh7 NPC1 promoter luciferase reporter, 24 h | AID 485313, 2010; also: % of control where 0% means no effect; nearly all actives have a fitted effect of over 60% in size
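NPC1 promoter–luciferase Huh7 cells; 24 h compound; luminescence.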
FLuc modulator = qHTS profiling assay for firefly luciferase inhibitor/activator using purifed enzyme and Km concentrations of substrates (counterscreen for miR-21 project); Potency, µM (titrated, usually from 57.5 µM), inactives show at the highest dose activity change, negative = inhibition, usual class: inhibitors; hit rate 6.9% among 360,000; Luciferin 4-monooxygenase (Photinus pyralis), P08659; purified FLuc, Km substrates, luminescence inhibition; AID 588342, 2011;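 also: plate controls were vehicle for no effect and reference inhibitor for full effect; nearly all actives have a fitted effect of over 55% in size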
Target sequence (P08659 whole entry, looked up): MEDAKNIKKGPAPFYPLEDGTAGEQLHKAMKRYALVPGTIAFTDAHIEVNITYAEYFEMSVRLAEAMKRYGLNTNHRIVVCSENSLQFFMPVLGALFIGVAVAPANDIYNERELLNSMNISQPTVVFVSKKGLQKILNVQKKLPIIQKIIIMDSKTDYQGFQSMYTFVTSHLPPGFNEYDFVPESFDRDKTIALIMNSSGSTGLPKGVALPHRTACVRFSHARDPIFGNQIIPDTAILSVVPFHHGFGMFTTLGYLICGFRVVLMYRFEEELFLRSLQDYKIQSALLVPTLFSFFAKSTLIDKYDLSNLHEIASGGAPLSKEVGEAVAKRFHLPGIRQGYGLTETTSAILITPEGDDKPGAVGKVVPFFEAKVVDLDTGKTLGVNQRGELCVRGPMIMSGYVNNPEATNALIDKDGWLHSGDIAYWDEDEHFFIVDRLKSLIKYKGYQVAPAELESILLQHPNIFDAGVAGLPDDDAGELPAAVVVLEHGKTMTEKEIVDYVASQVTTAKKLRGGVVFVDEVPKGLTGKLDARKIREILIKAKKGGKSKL
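Biochemical qHTS of compounds, final roughly 60 µM downward over six points, against 10 nM purified firefly luciferase using Km concentrations of substrates (10 uM D-luciferin, 10 uM ATP) in Tris acetate pH 7.5 buffer; luminescence output.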
SMN2 splice up = qHTS Assay for Enhancers of SMN2 Splice Variant Expression; HEK293 SMN2-luciferase splicing reporter, luminescence, 30-36 h; Potency, µM (highest dose often 46.1 µM), inactives show at the top dose activity change, positive = activation, most hits filed as activators; hit rate 2.8% among 210,000; AID 1458, 2008; also: % of control where 0% means no effect; nearly all actives have a fitted effect of over 55% in size
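HEK293 cells carry an SMN2 […]–luciferase reporter in which exon 7 inclusion puts luciferase in frame. Cells were plated 10-12 h before compound addition, then incubated 30-36 h at 37C. ONE-Glo luminescence was read; sodium butyrate at 4.5 mM final served as control.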
ELG1 genotox = qHTS screen for small molecules that induce genotoxicity in human embryonic kidney (HEK293T) cells expressing luciferase-tagged ELG1 | HEK293T ELG1-luciferase reporter, luminescence, 16 h | Potency, µM (highest dose often 46 µM), inactives show at the highest dose activity change, positive = activation, hits mostly activators | hit rate 1.3% among 330,000 | AID 504466, 2011; also: % of control where 0% means no effect; nearly all actives have a fitted effect of over 60% in size
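ELG1-luciferase HEK293T cells, 2,000/well; compound pinned in; 16 hr, 37 °C, 5% CO2; ONE-Glo, 30 min RT; luminescence on CCD imager.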
Rab9 promoter act = qHTS Assay for Rab9 Promoter Activators | Huh7 Rab9 promoter-luciferase reporter, luminescence, 24 h | Potency, µM (highest dose often 9.22 µM), inactives show top-dose activation, negative = inhibition, hits mostly activators | hit rate 2.8% among 320,000 | AID 485297, 2010; also: % of control where 0% means no effect; nearly all actives have a fitted effect of over 60% in size
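Measured in stably transfected Huh7 cells bearing a Rab9 promoter–luciferase construct: 24 h compound treatment at 37 °C, followed by luminescence detection.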
An asterisk follows results filed as active; ? = inconclusive; / = not tested or not shown; [ ] = another dose, or the depositor's remark. An excerpt weighted towards active compounds, which were near 7.5% of everything screened. Calls follow the shape of the dose curve; as a rule, active = well fitted curve in the direction sought with a large enough effect; inconclusive = small, poorly fitted or top-dose-only effect, or another doubt; inactive = no such curve, though single readings can be large; an effect the other way counts as inactive or inconclusive. Potency is read from the fitted curve at half-maximal effect.

SMILES | NPC1 promoter act | FLuc modulator | SMN2 splice up | ELG1 genotox | Rab9 promoter act
Cc1ccc(N=C2NC(=O)/C(=C/c3cccn3C)S2)cc1 | ? | 3.4µM* | / | 23µM* | ?
Cc1cc(NC(=O)c2ccc([N+](=O)[O-])cc2)n(CCC#N)n1 | -3% | -3% | / | -5% | -1%
COc1ccc2[nH]c(C)c(CCN3C(=O)C4CC=CCC4C3=O)c2c1 (configuration not stated) | -2% | 1% | -33% | -4% | 2%
COCCNC(=O)COc1ccc(C)cc1C | 0% | -2% | 7% | 10% | 14%
O=C(Nc1cccnc1)c1sc(Nc2ccccc2)nc1-c1ccccc1 | 6% | ? | -13% | -7% | 0%
Cc1cn2c(=O)cc(COc3ccc(Cl)cc3)nc2s1 | / | -6% | 6% | / | /
CCOc1ncccc1C(=O)OCC(=O)N1CCC(C)CC1 | / | / | / | 8% | /
Cc1csc(NC(=O)c2ccco2)n1 | 1% | -2% | -7% | -1% | 3%
O=c1oc2ccccc2c2c1cnc1ccccc12 | / | / | / | 4% | /
O=C(COC(=O)c1ccccc1F)NC1CCCC1 | -2% | 24µM* | / | 1% | -1%
O=C(N/N=C/c1ccc(F)cc1)c1ccccc1 | 2.8µM* | 12µM* | 18µM* | ? | 2µM*
Cc1ccc(N2CC(O)(c3cccs3)[N+]3=C2CCCC3)cc1 (configuration not stated) | -3% | 6% | -12% | 0% | -1%
COc1cccc(C(=O)NCCC2=CCCCC2)c1OC | ? | -9%[2.3 µM] | 13µM* | ? | 4µM*
Cc1nc(-c2ccc(NC(=O)/C=C\C(=O)O)cc2)cs1 | 0% | 9.5µM* | 14% | 11% | 1%
COc1cc(Br)c(/C=C/c2ccc3cccc(O)c3n2)cc1OC | 17% | ? | / | ? | -3%[1.84 µM]
O=C(Cn1[nH]c(=O)c2ccccc2c1=O)Nc1cccc(S(=O)(=O)N2CCCCCC2)c1 | -9% | -3% | -6% | 0% | -11%
O=C(NCCOc1ccc(Cl)cc1)c1ccc2c(c1)OCCO2 | 3.2µM* | 8.5µM* | / | ? | 3.5µM*
COc1ccc(-c2ccc(SCC(=O)NCC3CCCO3)nn2)cc1OC (configuration not stated) | 4% | ? | / | 10% | 22%
CCN(c1ccccc1)S(=O)(=O)c1ccc(C(=O)NCC2(N(C)C)CCCCC2)cc1 | -2% | -1% | / | 1% | 1%
Cc1c(CCC(=O)NCC(=O)NCC(=O)O)c(=O)oc2cc3oc4c(c3cc12)CCCC4 | -4% | 21µM* | / | 0% | 1%
O=C(O)COc1ccc(/C=N/NC(=O)c2ccccc2Br)cc1 | -3% | -6% | / | 0% | -3%
O=C(/C=C/c1ccccc1Cl)N1CCCN(C(=O)/C=C/c2ccccc2Cl)CC1 | -1% | 19µM* | 5% | 1% | 12%
CCCOc1ccccc1/C=C(\C#N)C(=O)Nc1cccnc1 | 8% | 19µM* | / | ? | 28%
O=c1c2c(nc3cc(-c4cccc(Cl)c4)[nH]n13)CCC2 | 2µM* | 4.8µM* | 8.9µM* | 2.3µM* | 1.6µM*
COc1ccc(N2CC(C(=O)N[C@@H](C)C(=O)NC(C)c3ccccc3)CC2=O)cc1 (some centres not stated) | 1% | -2% | / | 2% | -3%
SMILES | NPC1 promoter act | FLuc modulator | SMN2 splice up | ELG1 genotox | Rab9 promoter act
COc1ccc(C2=NN(S(C)(=O)=O)C(c3cccs3)C2)cc1 (configuration not stated) | 3.5µM* | 11µM* | / | ? | 0.89µM*
O=C(N/N=C/c1ccco1)c1cc(-c2cccc(Br)c2)nc2ccccc12 | 0% | 4.8µM* | -46% | -1% | 0%
CN(c1cccc(NC(=O)c2ccc(C(C)(C)C)cc2)c1)S(C)(=O)=O | 11% | 0.48µM* | / | -16% | ?
Cn1c(/C=C/c2ccc(Cl)cc2)nc2ccccc2c1=O | 4µM* | 3.8µM* | / | ? | 2.8µM*
CCCn1nnc(NC(=O)c2cc3ccccc3o2)n1 | 2.5µM* | 19µM* | 10µM* | 5.8µM* | ?
COC(=O)c1sccc1NC(=O)c1ccc2c(c1)OCO2 | 0% | 6%[2.3 µM] | 27% | 3% | -2%
